# Laboratory results: PubChem BioAssay (NCI)
# About 79,000 compounds went through this panel and 15% of them were active in at least one assay; those are over-represented in the sample as a whole. A number with no mark means an inactive call. Calls of active or inactive are those of the source. No stated cut-off is given here; in the data, active means growth inhibition above about 70%; inactive means the rest.
# Columns and labels:
# [1] = NCI Yeast Anticancer Drug Screen. Data for the rad52 strain (AID 147);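 further: 0% = growth of vehicle-treated control cultures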; conditions: S. cerevisiae rad52 mutant growth inhibition, active compounds read high
# Summary of the method: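 Yeast strain carrying a DNA damage repair alteration was exposed to test compounds. Growth inhibition was measured relative to vehicle-treated controls.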
# [2] = NCI Yeast Anticancer Drug Screen. Data for the wt1 strain (AID 149);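 further: 0% = growth of vehicle-treated wt1 cultures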; conditions: S. cerevisiae wt1 strain (SPY 50644) growth inhibition, active compounds read high
# Summary of the method: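 Measured: growth of wt1 yeast under compound versus vehicle treatment, reported as inhibition.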
# [3] = NCI Yeast Anticancer Drug Screen. Data for the rad50EPP+ strain (AID 151);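 further: 0% = growth of vehicle-treated control cultures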; conditions: S. cerevisiae rad50 mutant strain, active compounds read high
# Summary of the method: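 Yeast strain carrying rad50 alteration (rad50EPP+) exposed to compounds; growth inhibition measured relative to vehicle-treated controls.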
# [4] = NCI Yeast Anticancer Drug Screen. Data for the mgt1 strain (AID 153); conditions: S. cerevisiae mgt1 mutant growth inhibition, active compounds read high
# Summary of the method: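 Yeast mgt1 strain (DNA repair/cell-cycle alteration panel) exposed to compounds; growth inhibition measured relative to vehicle-treated controls.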
# [5] = NCI Yeast Anticancer Drug Screen. Data for the rad50 strain (AID 155);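 further: 0% = growth of vehicle-only cultures of the same strain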; conditions: S. cerevisiae rad50 strain growth inhibition, active compounds read high
# Summary of the method: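 Growth of the mutant yeast was measured after compound exposure and referenced to vehicle-treated cultures.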
# [6] = NCI Yeast Anticancer Drug Screen. Data for the mec2-1 strain (AID 157); conditions: S. cerevisiae mec2-1 strain, active compounds read high
# Summary of the method: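 mec2-1 yeast strain, carrying an alteration in DNA damage repair or cell cycle control, was exposed to compounds; growth inhibition was measured relative to vehicle-treated controls.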
# [7] = NCI Yeast Anticancer Drug Screen. Data for the rad14 strain (AID 159);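 further: 0% = growth of vehicle-treated control cultures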; conditions: S. cerevisiae rad14 strain growth inhibition, active compounds read high
# Summary of the method: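 Here, inhibition of yeast growth was measured after compound exposure, using a strain with a genetic defect in DNA damage repair and vehicle-treated cultures as the reference.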
# [8] = NCI Yeast Anticancer Drug Screen. Data for the sgs1 mgt1 strain (AID 161);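 further: 0% = growth of cultures given vehicle only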; conditions: S. cerevisiae sgs1 mgt1 strain, active compounds read high
# Summary of the method: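 This yeast growth screen uses a strain with defined DNA-repair lesions; compound-treated growth is compared with vehicle-treated growth.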
# [9] = NCI Yeast Anticancer Drug Screen. Data for the CLN2oe strain (AID 163);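 further: 0% = growth of vehicle-only control cultures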; conditions: S. cerevisiae CLN2oe strain, active compounds read high
# Summary of the method: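 Yeast cells carrying a defined cell-cycle control alteration were exposed to test compounds. Growth inhibition was scored against vehicle-treated control cultures.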
# [10] = NCI Yeast Anticancer Drug Screen. Data for the cln2 rad14 strain (AID 165);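 further: 0% = growth equal to vehicle treated cultures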; conditions: S. cerevisiae cln2 rad14 strain, active compounds read high
# Summary of the method: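 Yeast carrying cln2 and rad14 alterations (cell cycle control and DNA damage repair) were exposed to compounds. Growth inhibition was measured against vehicle-treated controls.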
# [11] = NCI Yeast Anticancer Drug Screen. Data for the bub3 strain (AID 167); conditions: S. cerevisiae bub3 mutant strain, active compounds read high
# Summary of the method: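 Whole-cell yeast assay. The mutant strain was incubated with compounds, and growth inhibition was determined by comparison with vehicle-treated cells.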
# [12] = NCI Yeast Anticancer Drug Screen. Data for the wt2 strain (AID 169);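 further: 0% = growth of vehicle-treated yeast cultures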; conditions: S. cerevisiae wt2 strain growth inhibition, active compounds read high
# Summary of the method: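 Yeast cells were exposed to test compounds, and growth inhibition was measured relative to vehicle-treated controls.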
# [13] = NCI Yeast Anticancer Drug Screen. Data for the mlh1 strain (AID 171);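 further: 0% = growth of vehicle-treated control cultures of the same strain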; conditions: S. cerevisiae mlh1 strain growth inhibition, active compounds read high
# Summary of the method: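 Yeast carrying a defined genetic alteration in DNA damage repair or cell cycle control were exposed to test compounds. Growth inhibition was measured relative to vehicle-treated controls.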
# [14] = NCI Yeast Anticancer Drug Screen. Data for the mlh1 rad18 strain (AID 175); conditions: S. cerevisiae mlh1 rad18 strain growth inhibition, active compounds read high
# Summary of the method: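 Growth inhibition of the yeast strain was measured after compound exposure and expressed relative to vehicle-treated controls. The strain carries defined defects in DNA damage repair.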
# [15] = NCI Yeast Anticancer Drug Screen. Data for the rad18 strain (AID 177); conditions: S. cerevisiae rad18 mutant growth inhibition, active compounds read high
# Summary of the method: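 Yeast carrying a defined DNA damage repair alteration were exposed to compounds. Growth inhibition was expressed relative to vehicle-treated controls.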
# [16] = NCI Yeast Anticancer Drug Screen. Data for the sgs1 strain (AID 173);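 further: 0% = growth of vehicle-only control cultures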; conditions: S. cerevisiae sgs1 mutant, active compounds read high
# Summary of the method: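 Yeast mutant strains carrying defined defects in DNA damage repair or cell cycle control were exposed to test compounds. Growth inhibition was scored against vehicle-treated controls.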
# [17] = at 5.0 µM (retest, dose inferred, filed as 0.5)
# [18] = at 50.0 µM (retest, dose inferred, filed as 5.0)
structure (smiles),measurement,setting,value
Cc1cccc2c1C1c3c(C)cccc3C(CC(=O)O)CC1CC2 (stereo unspecified),growth inhibition,[1]; at 1.2 µM,13%
same,growth inhibition,[1]; at 3.7 µM,92% (active)
same,growth inhibition,[1]; at 11.0 µM,97% (active)
same,growth inhibition,[1]; at 33.0 µM,95% (active)
same,growth inhibition,[1]; at 100.0 µM,88% (active)
same,growth inhibition,[2]; at 1.2 µM,2%
same,growth inhibition,[2]; at 3.7 µM,77% (active)
same,growth inhibition,[2]; at 11.0 µM,98% (active)
same,growth inhibition,[2]; at 33.0 µM,96% (active)
same,growth inhibition,[2]; at 100.0 µM,92% (active)
same,growth inhibition,[3]; at 1.2 µM,15%
same,growth inhibition,[3]; at 3.7 µM,25%
same,growth inhibition,[3]; at 11.0 µM,53%
same,growth inhibition,[3]; at 33.0 µM,66%
same,growth inhibition,[3]; at 100.0 µM,48%
same,growth inhibition,[4]; at 1.2 µM,0%
same,growth inhibition,[4]; at 3.7 µM,47%
same,growth inhibition,[4]; at 11.0 µM,98% (active)
same,growth inhibition,[4]; at 33.0 µM,97% (active)
same,growth inhibition,[4]; at 100.0 µM,92% (active)
same,growth inhibition,[5]; at 1.2 µM,13%
same,growth inhibition,[5]; at 3.7 µM,90% (active)
same,growth inhibition,[5]; [17],22%
same,growth inhibition,[5]; at 11.0 µM,97% (active)
same,growth inhibition,[5]; at 33.0 µM,93% (active)
same,growth inhibition,[5]; [18],96% (active)
same,growth inhibition,[5]; at 50.0 µM,99% (active)
same,growth inhibition,[5]; at 100.0 µM,85% (active)
same,growth inhibition,[6]; at 1.2 µM,5%
same,growth inhibition,[6]; at 3.7 µM,61%
same,growth inhibition,[6]; [17],8%
same,growth inhibition,[6]; at 11.0 µM,98% (active)
same,growth inhibition,[6]; at 33.0 µM,96% (active)
same,growth inhibition,[6]; [18],98% (active)
same,growth inhibition,[6]; at 50.0 µM,99% (active)
same,growth inhibition,[6]; at 100.0 µM,90% (active)
same,growth inhibition,[7]; at 1.2 µM,5%
same,growth inhibition,[7]; at 3.7 µM,83% (active)
same,growth inhibition,[7]; at 11.0 µM,98% (active)
same,growth inhibition,[7]; at 33.0 µM,95% (active)
same,growth inhibition,[7]; at 100.0 µM,90% (active)
same,growth inhibition,[8]; [17],11%
same,growth inhibition,[8]; [18],98% (active)
same,growth inhibition,[8]; at 50.0 µM,99.5% (active)
same,growth inhibition,[9]; at 1.2 µM,16%
same,growth inhibition,[9]; at 3.7 µM,90% (active)
same,growth inhibition,[9]; at 11.0 µM,99% (active)
same,growth inhibition,[9]; at 33.0 µM,94% (active)
same,growth inhibition,[9]; at 100.0 µM,88% (active)
same,growth inhibition,[10]; [17],6%
same,growth inhibition,[10]; [18],98% (active)
same,growth inhibition,[10]; at 50.0 µM,98.8% (active)
same,growth inhibition,[11]; at 1.2 µM,10%
same,growth inhibition,[11]; at 3.7 µM,71% (active)
same,growth inhibition,[11]; [17],6%
same,growth inhibition,[11]; at 11.0 µM,97% (active)
same,growth inhibition,[11]; at 33.0 µM,95% (active)
same,growth inhibition,[11]; [18],96% (active)
same,growth inhibition,[11]; at 50.0 µM,98.8% (active)
same,growth inhibition,[11]; at 100.0 µM,87% (active)
same,growth inhibition,[12]; at 1.2 µM,5%
same,growth inhibition,[12]; at 3.7 µM,60%
same,growth inhibition,[12]; at 11.0 µM,98% (active)
same,growth inhibition,[12]; at 33.0 µM,96% (active)
same,growth inhibition,[12]; at 100.0 µM,90% (active)
same,growth inhibition,[13]; at 1.2 µM,6%
same,growth inhibition,[13]; at 3.7 µM,71% (active)
same,growth inhibition,[13]; at 11.0 µM,98% (active)
same,growth inhibition,[13]; at 33.0 µM,97% (active)
same,growth inhibition,[13]; at 100.0 µM,90% (active)
same,growth inhibition,[14]; [17],7%
same,growth inhibition,[14]; [18],97% (active)
same,growth inhibition,[14]; at 50.0 µM,99.2% (active)
same,growth inhibition,[15]; at 1.2 µM,11%
same,growth inhibition,[15]; at 3.7 µM,69%
same,growth inhibition,[15]; at 11.0 µM,98% (active)
same,growth inhibition,[15]; at 33.0 µM,95% (active)
same,growth inhibition,[15]; at 100.0 µM,88% (active)
NC(CCCCCCCCCCCCC(N)C(=O)c1ccccc1)C(=O)c1ccccc1 (stereo unspecified),growth inhibition,[1]; at 1.2 µM,-3%
same,growth inhibition,[1]; at 3.7 µM,-4%
same,growth inhibition,[1]; at 11.0 µM,88% (active)
same,growth inhibition,[1]; at 33.0 µM,92% (active)
same,growth inhibition,[1]; at 100.0 µM,96% (active)
same,growth inhibition,[2]; at 1.2 µM,-4%
same,growth inhibition,[2]; at 3.7 µM,-12%
same,growth inhibition,[2]; at 11.0 µM,75% (active)
same,growth inhibition,[2]; at 33.0 µM,95% (active)
same,growth inhibition,[2]; at 100.0 µM,95% (active)
same,growth inhibition,[3]; at 1.2 µM,-2%
same,growth inhibition,[3]; at 3.7 µM,-1%
same,growth inhibition,[3]; at 11.0 µM,-2%
same,growth inhibition,[3]; at 33.0 µM,-1%
same,growth inhibition,[3]; at 100.0 µM,-3%
same,growth inhibition,[4]; at 1.2 µM,-5%
same,growth inhibition,[4]; at 3.7 µM,-9%
same,growth inhibition,[4]; at 11.0 µM,17%
same,growth inhibition,[4]; at 33.0 µM,39%
same,growth inhibition,[4]; at 100.0 µM,94% (active)
same,growth inhibition,[5]; at 1.2 µM,-3%
same,growth inhibition,[5]; at 3.7 µM,-6%
same,growth inhibition,[5]; [17],-9%
same,growth inhibition,[5]; at 11.0 µM,81% (active)
same,growth inhibition,[5]; at 33.0 µM,85% (active)
same,growth inhibition,[5]; [18],88% (active)
same,growth inhibition,[5]; at 50.0 µM,-5.55%
same,growth inhibition,[5]; at 100.0 µM,93% (active)
same,growth inhibition,[6]; at 1.2 µM,-6%
same,growth inhibition,[6]; at 3.7 µM,-15%
same,growth inhibition,[6]; [17],-15%
same,growth inhibition,[6]; at 11.0 µM,43%
same,growth inhibition,[6]; at 33.0 µM,61%
same,growth inhibition,[6]; [18],92% (active)
same,growth inhibition,[6]; at 50.0 µM,-9.95%
same,growth inhibition,[6]; at 100.0 µM,91% (active)
same,growth inhibition,[7]; at 1.2 µM,-6%
same,growth inhibition,[7]; at 3.7 µM,-12%
same,growth inhibition,[7]; at 11.0 µM,38%
same,growth inhibition,[7]; at 33.0 µM,62%
same,growth inhibition,[7]; at 100.0 µM,96% (active)
same,growth inhibition,[8]; [17],-10%
same,growth inhibition,[8]; [18],94% (active)
same,growth inhibition,[8]; at 50.0 µM,-12.2%
same,growth inhibition,[9]; at 1.2 µM,-9%
same,growth inhibition,[9]; at 3.7 µM,-20%
same,growth inhibition,[9]; at 11.0 µM,52%
same,growth inhibition,[9]; at 33.0 µM,91% (active)
same,growth inhibition,[9]; at 100.0 µM,95% (active)
same,growth inhibition,[10]; [17],-26%
same,growth inhibition,[10]; [18],92% (active)
same,growth inhibition,[10]; at 50.0 µM,-32.3%
same,growth inhibition,[11]; at 1.2 µM,-3%
same,growth inhibition,[11]; at 3.7 µM,0%
same,growth inhibition,[11]; [17],4%
same,growth inhibition,[11]; at 11.0 µM,74% (active)
same,growth inhibition,[11]; at 33.0 µM,95% (active)
same,growth inhibition,[11]; [18],94% (active)
same,growth inhibition,[11]; at 50.0 µM,-2.55%
same,growth inhibition,[11]; at 100.0 µM,91% (active)
same,growth inhibition,[12]; at 1.2 µM,-4%
same,growth inhibition,[12]; at 3.7 µM,-8%
same,growth inhibition,[12]; at 11.0 µM,83% (active)
same,growth inhibition,[12]; at 33.0 µM,96% (active)
same,growth inhibition,[12]; at 100.0 µM,96% (active)
same,growth inhibition,[13]; at 1.2 µM,-4%
same,growth inhibition,[13]; at 3.7 µM,-10%
same,growth inhibition,[13]; at 11.0 µM,59%
same,growth inhibition,[13]; at 33.0 µM,94% (active)
same,growth inhibition,[13]; at 100.0 µM,93% (active)
same,growth inhibition,[16]; at 1.2 µM,-5%
same,growth inhibition,[16]; at 3.7 µM,-7%
same,growth inhibition,[16]; at 11.0 µM,82% (active)
same,growth inhibition,[16]; at 33.0 µM,96% (active)
same,growth inhibition,[16]; at 100.0 µM,95% (active)
same,growth inhibition,[14]; [17],-8%
same,growth inhibition,[14]; [18],-13%
same,growth inhibition,[14]; at 50.0 µM,-10.4%
same,growth inhibition,[15]; at 1.2 µM,-6%
same,growth inhibition,[15]; at 3.7 µM,-9%
same,growth inhibition,[15]; at 11.0 µM,41%
same,growth inhibition,[15]; at 33.0 µM,96% (active)
same,growth inhibition,[15]; at 100.0 µM,96% (active)
